Source: PubChem (Sanford-Burnham Center for Chemical Genomics)
An excerpt weighted towards active compounds, which were near 3.2% of everything screened.
CRFR2-BP ag: agonists of CRF-BP/CRF-R2 complex, primary screen, cell-based, HEK293, calcium dye fluorescence, uHTS | AID 588473, 2011 | activation, % at 13.2 µM | CRF-binding protein / CRF receptor 2 complex (human) | 0.46% of 350,000 active | calcium dye fluorescence (FLIPR); percent of saturating CRF peptide response;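 active = activation of at least 50%, plus an integration ratio under a set limit after plate pattern correction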;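 also: plate controls were neutral control wells without compound for no effect and CRF at EC100 for full effect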
H9c2 protect: cardioprotection against H2O2-induced cell death, primary screen, uHTS, H9c2 cells, ATPLite luminescence; H9c2 cardiomyocytes, H2O2 injury protection, 2 h; protection from H2O2 cell death, % at 20 µM; 0.63% of 360,000 active;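 active = compounds giving at least 50% protection of heart cells from peroxide-induced death in the single-dose screen, raw or plate-pattern-corrected value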;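 also: 0% = DMSO wells with peroxide and 100% = DMSO wells without peroxide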
CRFR2-BP antag: antagonists of CRF-BP/CRF-R2 complex, primary screen, cell-based, HEK293, calcium dye fluorescence, uHTS; 0.59% of 350,000 active; inhibition, % at 11.8 µM; AID 588475, 2011; CRF-induced calcium fluorescence;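 active = inhibition of the ligand-induced calcium signal above about 50% at the single tested concentration, limit read from the data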
PfGluPho inh: PfG6PD enzyme inhibitors, primary screen, biochemical, fluorescence intensity, uHTS. glucose-6-phosphate dehydrogenase-6-phosphogluconolactonase (Plasmodium falciparum 3D7). PfGluPho enzyme, NADPH resazurin-diaphorase fluorescence. inhibition, % at 20 µM. 0.78% of 350,000 active. AID 504690, 2011;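 active = inhibition reaching at least a set limit at 20 µM in the primary screen, cut at about 59% in these data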;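 also: 0% = DMSO wells with substrate and 100% = DMSO wells lacking glucose-6-phosphate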
aDG glyco act: activators of alpha-DG glycosylation, primary screen, uHTS, Pro5-aDG cells, AlphaScreen. alpha-DG glycosylation AlphaScreen (IIH6); 0% Pro5, 100% B10-LARGE cell signal. activation, % at 10 µM. 0.22% of 360,000 active. AID 624168, 2012;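 active = activation of at least 8% versus controls, or a plate z-score of at least 8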;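 also: Pro5 are CHO cells carrying HIG-tagged alpha-DG that lacks glycosylation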
FAS-TE inh: FAS thioesterase domain inhibitors, primary screen, biochemical, fluorescence intensity, uHTS. Fatty acid synthase (Homo sapiens), P49327. recombinant FAS-TE, OMFH fluorogenic substrate, fluorescence endpoint. inhibition, % at 15 µM. 0.67% of 360,000 active;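 active = compounds whose normalised, plate-corrected inhibition of enzyme fluorescence in the single-dose primary screen is 50% or more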;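 also: 0% = DMSO with enzyme and 100% = substrate without enzyme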
* hit, by the source's call; / = not tested or not shown.

SMILES	CRFR2-BP ag	H9c2 protect	CRFR2-BP antag	PfGluPho inh	aDG glyco act	FAS-TE inh
CC(=O)Nc1ccc(SCC(=O)N(C)C2CCS(=O)(=O)C2)cc1 (stereo unspecified)	0	0	5	-2	1	-5
Cn1c(=O)c2ccccc2n(CC(=O)N2CCCc3ccccc32)c1=O	-4	-4	13	-4	0	0
Nc1nn2c(-c3ccccc3)cc(=O)[nH]c2c1N=Nc1ccc(Br)cc1	-1	31	73*	-2	0	37
CCCCCc1ccc(CC(=O)Nn2c(C)nc3ccccc3c2=O)cc1	-2	-15	-55	-2	0	15
O=C(N/N=C/c1cccc(O)c1)c1cc(-c2ccc3c(c2)OCO3)n[nH]1	29	76*	-6	25	0	10
O=C(Nc1nc2ccc(S(=O)(=O)N3CCCC3)cc2s1)c1ccccn1	3	33	65*	-13	1	6
CC(=O)NNC(=O)c1csc(-c2csc(C)n2)n1	-2	7	12	1	0	-4
O=C(Nc1nc(-c2ccccn2)cs1)c1cccc(S(=O)(=O)N2CCOCC2)c1	2	76*	-8	28	1	48
COc1ccc(/C=C2\CCCc3c2nc2ccc(C)cc2c3C(=O)O)cc1O	-1	6	0	-5	0	-5
Cc1ccc(S(=O)(=O)N(C)C)cc1NC(=O)COC(=O)Cc1n[nH]c(=O)c2ccccc12	1	75*	-6	16	0	-2
O=C(NC1(C(F)(F)F)NC(=O)N(c2ccc(F)cc2)C1=O)c1cccs1 (stereo unspecified)	-2	9	18	-15	0	-6
Brc1ccc(-c2noc(CCc3ccccc3)n2)o1	1	-23	61*	9	0	19
COc1ccccc1N(CC(=O)N1CCCCC1C)S(=O)(=O)c1ccc(Cl)cc1 (stereo unspecified)	55*	-2	-11	-19	0	0
O=C(C1CCN(C2CCN(CC3CC=CCC3)CC2)CC1)N1CCOCC1 (stereo unspecified)	1	12	86*	-33	0	-6
O=C(COc1ccccc1C(=O)c1cnn(-c2ccccc2)c1)Nc1ccc2ccccc2c1	15	-12	141*	15	0	35
O=C(Nc1ccccc1)Nc1ccc(O)c2ccccc12	0	/	70*	56	/	/
O=C(Nc1ccc([N+](=O)[O-])cc1)/C(=C/c1cccc([N+](=O)[O-])c1)NC(=O)C1CCCCC1	-1	-7	13	-2	0	59*
COc1ccc(C)cc1NC(=O)CN(C)S(=O)(=O)c1ccc2c(c1)CC(C)N2C(C)=O (stereo unspecified)	-1	-7	-11	9	0	-6
O=C(NNC(=O)c1ccc[nH]1)c1cccc(C(F)(F)F)c1	1	3	-1	-8	0	-2
CCOc1ccc(C2C(C#N)=C(N)SC(N)=C2C#N)cc1OCC	7	4	-28	3	0	-66
C[C@H](CO)N1C[C@H](C)[C@@H](CN(C)C(=O)Nc2ccc3c(c2)OCO3)Oc2ccc(NC(=O)Cn3cnnn3)cc2C1=O	4	-3	-12	19	1	-12
CCOc1ccc(-n2c(SCC(=O)NCc3ccco3)nc3c([nH]c4ccccc43)c2=O)cc1	0	23	78*	6	0	-8
COc1ccc(C(=O)N2CCOC2CNC(=O)C(=O)NCc2ccc(F)cc2)cc1 (stereo unspecified)	1	0	3	-2	0	-4
